# Measurements as given in ChEMBL document CHEMBL4513216, “Probing the Open Global Health Chemical Diversity Library for Multistage-Active Starting Points for Next-Generation Antimalarials” (ACS Infect Dis, 2020).
# Hit rate of the full screen: of about 69,000 compounds, about 8,600 (12%) showed an effect of 50% or more. The sample as a whole holds a higher share of strong results than the screen did.
# Test system: Plasmodium berghei
# Assay: Screen against P. berghei liver stage (PbLuc), transformed with Luciferase, at 10uM
# Type: functional, HepG2
# Settings: tested at 10 uM
row,Compound,INHIBITION
1,NC(=O)C1CCCN1C1CCN(C(=O)c2ccc3c(c2)OCO3)CC1 (stereo not given),19.9%
2,Cc1cc(C)n(CC(C)CNC(=O)NCc2c(C)cc(C)[nH]c2=O)n1 (stereo not given),42.3%
3,CCC(CNC(=O)c1ccco1)N1CCc2ccccc2C1 (stereo not given),51.4%
4,CC(=O)NC(C)C1=CCCN(Cc2ccc(C(=O)O)cc2)C1 (stereo not given),37.2%
5,O=C(NCCSC1CCCC1)c1cc(Cl)ccn1,-45%
6,O[C@@H]1C[C@H]2CN(CC3CCCCC3)[C@H](Cc3ccccc3)CN2C1,16.2%
7,O=C1CC[C@H]2[C@H](CCN2S(=O)(=O)C2CC2)N1CCN1CCCC1,85.6%
8,Cc1cc(Br)c(O)c(-c2nc(N3CCOCC3)sc2C)c1,33.7%
9,COC(=O)c1ccc(N2CCN(CCS(C)(=O)=O)C(C)C2)cc1 (stereo not given),0.411%
10,Cc1cc2n(n1)[C@@H](C(F)(F)F)C[C@@H](C1CCN(C(=O)C3CC3)CC1)N2,-4.51%
11,Cc1[nH]c2ccc(C(=O)N3C[C@@H](O)[C@H](N4CCOCC4)C3)cc2c1C,-29.8%
12,Cc1ccc(N2CCN(CC3CC3)C3(CCN(C(C)C)CC3)C2=O)cn1,27.5%
13,CNc1cc(C(=O)N2CCCCC2CCn2ccnc2C)ccn1 (stereo not given),64.5%
14,CS(=O)(=O)N1CC[C@H]2OCC[C@@]2(C(=O)NCC2CC2)C1,42.1%
15,COCc1ccc(C(=O)NS(=O)(=O)c2ccc3c(c2)CCC(=O)N3)cc1,61.8%
16,COc1ccc2c(c1)C(=O)NC1(CC2)CCN(Cc2ccccc2)C1 (stereo not given),41.3%
17,Cc1ccsc1C(=O)N1CCC2(CC(C(=O)N(C)C(C)C)=NO2)C1 (stereo not given),56.6%
18,Cc1noc(CN2CCCC2c2noc(C3CC3)n2)n1 (stereo not given),38.5%
19,Cn1ncc2c1CCCN(C(=O)C1CCCC1)C2,22.75%
20,O=C(c1cnccn1)N1CCN2C[C@H](OCc3ccccc3F)C[C@H]2C1,59.8%
21,Cc1ccc(CN2CCCC3(CCCC(=O)N3C)C2)s1 (stereo not given),4.98%
22,Cc1nn(C)c2nc(N3CCNC(=O)C3C(C)C)sc12 (stereo not given),-47.5%
23,CNC(=O)c1ccc(CNC(=O)c2ccc(Cl)cc2F)cc1,-8.675%
24,CC(C)C1CN(C(=O)c2ccc(Cl)cn2)CCCN1CC1CC1 (stereo not given),14.9%

row,Compound,INHIBITION
1,COc1cnc(CSc2nnc(C)s2)cc1OCC(=O)NC(C)(C)C,-3.11%
2,Cc1cccc(C(=O)N2C[C@@H](C)[C@@]3(CCN(c4ccsc4)C3=O)C2)n1,19.4%
3,Cc1cc(-c2nccs2)nc(C2CCN(Cc3ccccn3)CC2)n1,23.9%
4,COc1c(C)cnc(CN2CCOC(Cn3cncn3)C2)c1C (stereo not given),2.97%
5,CNc1nc(CNC(=O)Nc2cccc(C(C)OC)c2)cs1 (stereo not given),13.957%
6,Cn1cc(CN2CC[C@H]3OCC[C@@H](C(=O)NCc4ccco4)[C@@H]3C2)cn1,5.96%
7,COc1ccnc(NC(=O)CSCc2cccnc2)c1,36.9%
8,Fc1cnc(N2CCN3C[C@H](Oc4cccnc4)C[C@H]3C2)nc1,82.2%
9,CS(=O)(=O)N1CCOCC2(CCN(C(=O)c3ccncc3)CC2)C1,19.5%
10,COCCN1CCc2c(c(COc3cccnc3)nn2C)C1,-4.08%
11,CCS(=O)(=O)N1Cc2c(Cn3ccnc3)nn(C(C)C)c2C1,65.1%
12,CC(=O)N1CCN(c2cc(C3CN(C(C)=O)CCO3)nc(C)n2)CC1 (stereo not given),29.2%
13,Cc1nnc(CN(Cc2ccc3c(c2)OCO3)C2CCC(C)CC2)o1 (stereo not given),-45.9%
14,COCCN1C[C@@H]2CC[C@H]1CN(C(=O)CCc1n[nH]c(C)c1C)C2,-4.92%
15,Cc1ccc(N2CCc3ncnc(N(C)C)c3CC2)nn1,8.6%
16,O=C(NCC(O)c1cccc(F)c1)c1cccnc1O (stereo not given),50.1%
17,Cc1cnn(CCCNCc2csc(COc3ccccc3)n2)c1,30.2%
18,CCc1noc(CN(CC(=O)N2CCCCC2)c2cccc(C)c2)n1,18%
19,CCOCC1CN(C(=O)c2cnoc2C)Cc2cn(C)nc21 (stereo not given),51.2%
20,Cc1nc(N(C)CCCc2nccn2C)c2nc(C)oc2n1,-26.7%
21,CCC(C)c1ccc(NC(=O)C2CCN(C(=O)COC)CC2)cc1 (stereo not given),16.6%
22,O=C1CCC[C@]2(CN(S(=O)(=O)C3CCCCC3)C[C@H]2c2cccnc2)N1,-11.4%
23,Cc1cnn(CCNCC(O)c2cccc(Br)c2)c1 (stereo not given),16.8%
24,Cc1ccc(CNC(=O)Cc2c(C)nc3c(c2C)c(=O)[nH]n3C)cc1,29.4%

row,Compound,INHIBITION
1,CC[C@H](C)[C@H](N)C(=O)N1CC(=O)c2sc(NCc3ccccc3)nc2C1,61.9%
2,CC(C)CCN1C[C@@H]2C[C@H](C(=O)N3CCCC3)[C@H](C1)O2,10.6%
3,N#Cc1nccnc1N1CCC(C(O)c2cccs2)CC1 (stereo not given),42.4%
4,Cc1ccc(-c2nn(C)c(C(=O)O)c2Br)cc1,62.8%
5,CCn1cnnc1CNC(=O)c1cc(Cl)ccc1OC,-9.98%
6,COc1ccc(C2(C(=O)NC3CCc4nccn4C3)CCCC2)cc1 (stereo not given),24.3%
7,c1ccc(-c2cc(CN3C[C@H]4CC[C@@H](C3)N(CC3CC3)C4)on2)cc1,48.2%
8,Cc1cccc(-c2ccc(C(=O)NCC3CCCOC3)c(=O)[nH]2)c1 (stereo not given),-24.2%
9,Cc1nn(C)c(N2CCCN(C)CC2)c1CNC(=O)C(C)(C)C,-49.5%
10,CN1CCN(CCOc2ccc(NC(=O)c3cnc[nH]3)cc2)CC1,1.04%
11,Cc1ccc(NC2CCN(C(=O)CCCc3cccs3)CC2)nn1,-3.7%
12,CCc1cnc(N)nc1NCc1ccc(OC)c(OC)c1,44%
13,O=C(NCc1ccccn1)NC1CCCN(c2ncccn2)C1 (stereo not given),23%
14,Cc1ccc(CN2Cc3nnn(C)c3C(COCC(=O)N(C)C)C2)s1 (stereo not given),42.1%
15,Fc1cnc(N2CCN3C[C@H](Oc4cncnc4)C[C@H]3C2)nc1,56.4%
16,Cc1ncsc1C(=O)N1CCCC(CO)(CC2CC2)C1 (stereo not given),29.4%
17,CCNc1nc2cn(-c3ccc(C)c(C)c3)c(=O)c-2c[nH]1,-31.1%
18,CC(C)Cc1nc(CN2CCc3onc(-c4cccc(F)c4)c3C2)no1,82.5%
19,OCC1CCCN1c1cc(NCc2cccnc2)ncn1 (stereo not given),-7.35%
20,COc1ncccc1NC(=O)N(Cc1ccc(C(N)=O)cc1)C1CC1,-35.7%
21,CN(C)C[C@@H]1OC[C@H]2CN(Cc3ccoc3)CC[C@H]21,-87.7%
22,COc1ccc(CCNC(=O)C(C)Nc2ccc(C)c(C)c2)cc1 (stereo not given),58.5%
